# VACV Venus inh: qHTS for Stage-Specific Inhibitors of Vaccinia Orthopoxvirus: Venus Reporter Primary qHTS | Vaccinia virus Venus reporter expression, fluorescence | Potency, µM (titrated, usually from 36.5 µM), for inactives: at the highest dose activity change, negative = inhibition, usual class: inhibitors | 330,000 tested, 0.46% active; calls by dose curve; tested in A549 cells; also: nearly all actives have a fitted effect of over 30% in size
# FMDV antiviral: High Throughput Screening for Foot and Mouth Disease Virus Antivirals | FMDV antiviral cell-based qHTS | Potency, µM (series often up to 57.9 µM), for the others: top-dose activity change, negative = inhibition, usual class: inhibitors | 410,000 tested, 1.2% active | AID 1159524, 2015; calls by dose curve; tested in HEK293T cells; also: read-out not given here; nearly all actives have a fitted effect of over 45% in size
# MARV entry inh: qHTS for inhibitors of binding or entry into cells for Marburg Virus; Marburg virus pseudotyped entry inhibition, cell reporter; Potency, µM (top dose mostly 37.8 µM), without a hit: top-dose activity change, negative = inhibition, most hits filed as inhibitors; AID 540276, 2011; 300,000 tested, 1.8% active; calls by dose curve; tested in HEK293 cells
# Vaccinia mCherry: qHTS for Stage-Specific Inhibitors of Vaccinia Orthopoxvirus: mCherry Reporter Primary qHTS; Vaccinia virus mCherry reporter infection, fluorescence; Potency, µM (top dose mostly 36.5 µM), for inactives: top-dose activity change, negative = inhibition, most hits filed as inhibitors; 310,000 tested, 0.63% active; AID 720579, 2013; calls by dose curve; tested in A549 cells; also: nearly all actives have a fitted effect of over 35% in size
# Sm TGR inh: qHTS Assay for the Inhibitors of Schistosoma Mansoni Peroxiredoxins | Schistosoma mansoni thioredoxin glutathione reductase (TGR), Q962Y6 | 360,000 tested, 3% active | Potency, µM (doses to about 114 µM), for inactives: top-dose activity change, negative = inhibition, most hits filed as inhibitors | purified TGR, DTNB reduction, TNB absorbance 405 nm; active = well fitted inhibition curve with a large enough effect; inconclusive = small, poorly fitted or top-dose-only effect; inactive = no such curve, though single readings can be large or run the other way; also: nearly all actives have a fitted effect of over 60% in size
#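 First, TGR (20 nM dispensed) and NADPH were mixed with compound. Second, a 15 min room-temperature incubation followed. Third, further NADPH and then DTNB were added to start the reaction. Finally, TNB absorbance was monitored kinetically.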
# Lassa entry inh: qHTS for Inhibitors of binding or entry into cells for Lassa Virus. Lassa virus pseudotype entry inhibition, cell reporter. Potency, µM (titrated, usually from 37.9 µM), for inactives: at the highest dose activity change, negative = inhibition, hits mostly inhibitors. 300,000 tested, 1.2% active; calls by dose curve; tested in HEK293 cells; also: nearly all actives have a fitted effect of over 50% in size
# * hit, by the source's call; i = inactive; ? = inconclusive; · = no result shown; ! = repeats disagree; [ ] = dose if it differs, or a comment. Shown are actives, neighbours in structure and some others; about 5.4% of the full set was active somewhere. % is scaled to controls: 0 for no effect and ±100 for the full control effect; potency is read from the fitted curve at half-maximal effect.
SMILES,VACV Venus inh,FMDV antiviral,MARV entry inh,Vaccinia mCherry,Sm TGR inh,Lassa entry inh
COc1ccc(NC(=O)c2cc(-c3cc(F)ccc3OC)n[nH]2)cc1OC,-9%,-4%,·,3%,·,·
COc1ccc2c(c1)c(C(=O)CN1CCN(C)CC1)c(C)n2Cc1ccccc1,?,-24%,20µM*,·,-11%,-6%
COc1ccc(N2C(=O)CC(N3CCN(c4nc5ccccc5s4)CC3)C2=O)cc1 (stereo not drawn),·,?,1%,·,20µM*,?
NC(=O)c1cccc2ccccc12,-19%,-18%,4%[46.1 µM],-24%,-7%,11%[46.1 µM]
COc1ccc(C(=O)Nc2ccc3c(c2)CCCN3C(=O)c2cccs2)c(OC)c1,-22%,?,·,-24%,10%,?
CCCS(=O)(=O)NCCc1sc2nc(-c3ccc(Cl)cc3)nn2c1C,?,-16%,·,?,-4%,?
COc1cccc(CNC(=O)CN2C(=O)CCCc3ccccc32)c1OC,-10%,8%,·,-14%,-7%,8%[46.1 µM]
O=C(Nc1ccc2c(c1)OCCO2)NC1(C(F)(F)F)Oc2ccccc2O1,-5%,-23%,·,?,40µM*,·
COC[C@H]1O[C@@H]2O[C@@H]1[C@@H](C=Cc1ccccc1)C[C@H]2C,·,·,5%[14.2 µM],·,·,·
CC(C)=NOc1cc(NC(=O)CCl)cc([N+](=O)[O-])c1,-26%,7.9µM*,23µM*,?,11µM*,18µM*
COc1cc(C(=O)O/N=C2\C=CC(=O)C(C)=C2)cc(OC)c1OC,·,?,?,·,3.2µM*,?
Cc1cc(C(=O)CSc2ccc(F)cc2)cc(C)c1OC(=S)N(C)C,0%,0.79µM*,?,·,0%,?
Cc1ccc(-c2ccc(CCC(=O)O)n2-c2ccc(C(=O)O)cc2)cc1,-7%,-2%,·,i,14µM*,·
COC(=O)CSc1ncc2c(n1)-c1ccccc1N(Cc1ccccc1C)S2(=O)=O,-3%,-3%,·,-9%,12%,?
CC(C)Oc1cccc(C(=O)NC(=S)Nc2ccc(Cl)c(C(=O)O)c2)c1,·,32%,?,·,40µM*,0%
Cc1cc(N2C(=O)CC(N3CCN(C(c4ccccc4)c4ccccc4)CC3)C2=O)no1 (stereo not drawn),2%,-20%,13%,·,45µM*,0%
Cn1cnnc1SCC(=O)N1N=C(c2ccc(Cl)cc2)CC1c1ccco1 (stereo not drawn),·,-22%,·,·,32µM*,·
CCOc1ccc(C2Nc3cccc4cccc(c34)N2)cc1OC,-4%,-18%,?,-4%[1.46 µM],25µM*,0%
CN(C)c1ccc(-c2cncnc2NCc2cccs2)cc1,0%,-11%,·,1%,·,·
O=[N+]([O-])c1cccnc1Sc1ccc(F)cc1,-21%[7.34 µM],12%,-10%[46.1 µM],i[7.34 µM],·,-23%
O=C(NCC1CCCO1)c1cc(-c2ccco2)nc2ccccc12 (stereo not drawn),-5%,-6%,22%,i,35µM*,-1%
Fc1ccc(COc2ccc(Br)cc2CNCc2ccncc2)cc1,·,?,?,·,0%,-21%
CCc1ccc(NC(=O)CSc2nc(=O)n(CCN(C)C)c3c2CCCC3)cc1,-13%,35%,13µM*,?,3%,?
CC1=C(C)/C(=N\OS(=O)(=O)c2ccccc2)C=CC1=O,?,11µM*,7.9µM*,?,2.5µM*,?
COC(=O)c1c(-c2cccs2)csc1NC(=O)c1cc(OC)cc(OC)c1,-1%,0%,?,-14%,7%,-13%[46.1 µM]
CSc1cccc(Nc2nc3c(S(=O)(=O)c4ccccc4)nnn3c3ccc(Cl)cc23)c1,-26%,11%,2%[46.1 µM],-18%,0%,·
Cc1ccc2c(Cl)c(C(=O)NCCCN3CCOCC3)sc2c1,-10%,53%,·,-9%,·,·
Fc1ccc(CNc2nc(-c3ccco3)cc(C(F)(F)F)n2)cc1,·,-28%,9.2µM*,·,25µM*,-21%
C[C@H]1CC[C@H]2C(=O)N(Cc3cccc([N+](=O)[O-])c3)C[C@H](O)CN2[C@H]1c1cccc(Br)c1,·,·,-16%[14.2 µM],·,·,?

# Assay outcomes from PubChem BioAssay.
